Source: PubChem BioAssay AID641 (Vanderbilt High Throughput Screening Facility, 2007)
The whole screen tested about 58,000 compounds, of which about 3,400 (5.9%) were called active. Many of the other results were omitted from the sample, so actives are more common in it than they were. Values without a mark were called inactive.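 The calls were made as follows: active = luminescence count or its row- and column-corrected plate score outside the 99.7% band of the plate's sample wells, on either side; inactive = the rest.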 Where a SMILES comes first, the peptide text is derived from it. The star is where a group is joined. Bz = O=C(c1ccccc1)*

Target: D(1A) dopamine receptor (Homo sapiens) (UniProt P21728)
Sequence (P21728 whole entry, looked up): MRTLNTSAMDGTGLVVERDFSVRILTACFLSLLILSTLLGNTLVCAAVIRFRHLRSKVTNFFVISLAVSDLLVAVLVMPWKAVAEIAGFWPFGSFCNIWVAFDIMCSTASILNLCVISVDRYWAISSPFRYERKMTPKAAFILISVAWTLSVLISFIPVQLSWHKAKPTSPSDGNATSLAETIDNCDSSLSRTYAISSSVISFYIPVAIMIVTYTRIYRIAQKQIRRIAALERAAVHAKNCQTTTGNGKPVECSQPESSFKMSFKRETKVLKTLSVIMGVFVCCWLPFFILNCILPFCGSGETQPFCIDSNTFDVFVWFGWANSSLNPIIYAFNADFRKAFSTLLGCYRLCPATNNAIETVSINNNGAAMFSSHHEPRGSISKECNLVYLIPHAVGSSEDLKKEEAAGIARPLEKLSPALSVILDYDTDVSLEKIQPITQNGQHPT
Experiment: D1 CRE-luciferase signal change, two-sided – cell-based, HEK293 D1, dopamine EC30, D1 allosteric modulator project, primary screen (AID 641)
Conditions: dopamine EC30 potentiation, at 10 µM, actives deviate in either direction

Row | Structure (SMILES) | B-score
1 | CN1c2ccccc2-c2nc3ccccc3n2C1c1ccco1 (configuration not stated) | -2.57
2 | O=C(Cn1nc(Cc2cccnc2)c2ccccc2c1=O)NCC1COc2ccccc2O1 (configuration not stated) | 0.362
3 | CCOc1ccc(NC(=O)Nc2cc(C)on2)cc1 | -0.142
4 | COc1ccc(S(=O)(=O)Nc2ccc(S(=O)(=O)N3CCCCC3)cc2)cc1OC | 5.58 (active)
5 | COc1ccccc1Nc1nc(N)nc(CN(C)C2CCCCC2)n1 | -0.094
6 | COc1ccc(-c2cc(C(F)(F)F)nc(S(C)(=O)=O)n2)cc1OC | 6.58 (active)
7 | COc1cc2[nH]c(=S)n(Cc3ccc(C)o3)c(=O)c2cc1OC | 2.05
8 | CC(C)(C)NC(=O)c1cc(NC(=O)c2ccco2)cc(NC(=O)c2ccco2)c1 | -0.752
9 | C=CCNC(=O)C1CC=CCC1C(=O)O (configuration not stated) | 0.00169
10 | FC(F)(F)c1nnc2sc(-c3ccco3)nn12 | 0.0156
11 | c1ccc2[nH]c(-c3nc4ccccc4[nH]3)nc2c1 | -2.93 (active)
12 | O=C(O)c1ccc(-n2cccc2)cc1O | -0.446
13 | O=C(Nc1nc(-c2ccc3c(c2)OCO3)cs1)c1ccncc1 | -3.4 (active)
14 | CSc1nnc(CNC(=O)c2ccccc2)n1-c1ccc(F)cc1 | -0.759
15 | COC(=O)Cc1cc(=O)n(-c2nc3ccccc3s2)[nH]1 | 0.0542
16 | COc1ccc(NC(=O)C2CCCN(S(=O)(=O)c3cccc4cccnc34)C2)cc1 (configuration not stated) | -1.11
17 | CC(C)(C)n1nnnc1C(c1ccc2ncccc2c1)N1CCSCC1 (configuration not stated) | -0.519
18 | CCOC(=O)C1CCCN(C(=O)CN(c2ccc(OC)cc2)S(=O)(=O)c2c(C)noc2C)C1 (configuration not stated) | 0.03
19 | CCn1cc(C(=O)NCc2ccc3c(c2)OCO3)c2cc(OC)c(OC)cc2c1=O | 0.436
20 | CCOc1cc(-c2nc3cc(C)ccn3c2NCC2CCCO2)ccc1O (configuration not stated) | -0.604
21 | CCSc1nc2c(c(=O)[nH]1)C(c1cccnc1)C(C(=O)OC(C)C)=C(C)N2 (configuration not stated) | 0.843
22 | C/C(Cl)=C\Cn1c(Nc2cccc(C)c2)nc2c1c(=O)n(C)c(=O)n2C | 13.2 (active)
23 | CC(C)CNS(=O)(=O)c1ccc(OCC(=O)Nc2ccc3c(c2)OCO3)c(Cl)c1 | 0.525
24 | COC(=O)c1c(NC(=O)CSc2nc3c(c(=O)n(C)c(=O)n3C)n2C(C)C)sc(C)c1C | 3.35
25 | Cn1c(/C(C#N)=C2/CCCCCN2)nc2ccccc21 | 11.4 (active)

Row | Structure (SMILES) | B-score
26 | Oc1ccc(-c2csc(Nc3cccnc3)n2)cc1 | 6.13 (active)
27 | COC(=O)CSC1=C(C#N)C(c2ccccc2OC)C(C(=O)OC)C(=O)N1 (configuration not stated) | 0.897
28 | c1ccc(CCC2=NCCn3cccc32)cc1 | -0.434
29 | CCOC(=O)c1ccccc1NC(=O)CC1Nc2ccccc2NC1=O (configuration not stated) | -0.897
30 | CCOc1cc(NC(=O)c2ccco2)c(OCC)cc1NC(=O)COc1ccccc1 | -0.0288
31 | Cc1cc(Cl)c(S(=O)(=O)NCc2cccnc2)cc1OCC(N)=O | 0.213
32 | Cc1cc(/C=N/n2cnnc2)c(C)n1-c1cccc(C(=O)O)c1 | -0.0541
33 | C=CCNC(=O)CCCOc1cccc(C)c1 | 0.267
34 | CCOC(=O)c1cc2n(c1C)-c1ccccc1C2=O | 4.61 (active)
35 | CCn1nnc(NC(=O)c2c(OC)cccc2OC)n1 | -0.273
36 | Cc1cc(C(=O)COC(=O)c2cccs2)c(C)n1-c1c(C)n(C)n(-c2ccccc2)c1=O | -1.48
37 | CCN(CC)S(=O)(=O)c1cccc(C(=O)Nc2cc(C)nn2-c2nc(C)cc(C)n2)c1 | 0.0356
38 | Cc1ccc(C)c2[nH]c(=O)c(CCNC(=O)CC(C)C)cc12 | -0.219
39 | CCOCC(=O)NCc1ccc2c(c1)cc(C)n2C | 0.132
40 | O=C(Cn1cnc2c(nnn2-c2ccccc2)c1=O)N1CCC(Cc2ccccc2)CC1 | -0.43
41 | Cn1c2ccccc2c2c(C(=O)N3CCN(c4ccc(F)cc4)CC3)cn(C3CCCC3)c(=O)c21 | 0.395
42 | CC1CCN(c2oc(-c3ccccc3F)nc2C#N)CC1 | 8.13 (active)
43 | CC(c1cccnc1)N(CCN(C)C)C(=O)Nc1ccc(Cl)c(Cl)c1 (configuration not stated) | -1.22 (active)
44 | O=[n+]1c2c(n([O-])c3cc(Br)ccc31)CCC2 | -0.651
45 | Cc1c(CN2CCC(C)CC2)c(=O)n(-c2ccccc2)n1C | 0.319
46 | CCOC(=O)N1CCN(CC(=O)c2ccc3c(c2)CCN3)CC1 | -0.515
47 | COC(=O)C1=C(C)NC2=C(C(=O)c3ccccc32)C1c1ccc(-c2ccc(C(=O)O)cc2)o1 (configuration not stated) | 6.14 (active)
48 | c1ccc(Nc2nc(-c3ccncc3)cs2)nc1 | -2.02
49 | CCC(C)NC(=O)N[C@@H](CCSC)C(=O)O (some centres not stated) | -0.322
50 | COC(=O)c1ccc(OC(=O)c2nn(C)cc2Cl)c(OC)c1 | -3.71 (active)

Row | Structure (SMILES) | B-score
51 | Cc1ccc(C)c(S(=O)(=O)n2cnc3ccccc32)c1 | 0.135
52 | O=C(O)COc1nsnc1N1CCOCC1 | 0.787
53 | COc1ccc(-n2ncc3c(N4CCCc5ccccc54)ncnc32)cc1 | 0.526
54 | Cc1nc(N2CCN(c3ncccn3)CC2)c2oc3ccccc3c2n1 | 3.11
55 | CC/C(=N\O)C(C)(C)/[N+]([O-])=C/c1ccc(Br)cc1 | 0.458
56 | O=c1cccc(-c2ccc(Br)cc2)o1 | 1.11
57 | COc1ccccc1Oc1ccc(S(=O)(=O)Nc2cccnc2)cc1 | -1.35
58 | CN(C)Cc1c(C#N)c2ccccc2n1C | -1.12
59 | Cc1ccc(-c2csc3nnc(SCC(=O)NCc4ccco4)n23)cc1 | 1.29
60 | CCCCn1nc(C(=O)N2CCc3ccccc32)c2ccccc2c1=O | 0.35
61 | COc1ccc(CCNS(=O)(=O)c2ccc(F)cc2)cc1OC | 3.09
62 | CCc1nc(C)cn1S(=O)(=O)c1cc(OC)c(C)cc1C | -0.851
63 | N#Cc1c(/N=C/N2CCCC2)oc(-c2ccccc2)c1-c1ccccc1 | 0.952
64 | CC1(C)CC(=O)c2sc(N)nc2C1 | -0.282
65 | Cc1ccc(S(=O)(=O)NCc2nc3ccccc3c(=O)n2N)cc1 | -0.0901
66 | COC(=O)c1ccc(NC(=O)CN(c2ccc(C)cc2)S(=O)(=O)c2c(C)n[nH]c2C)cc1 | -1.32
67 | COc1ccc(CCNC(=O)c2ccco2)cc1 | 1.58
68 | Cn1nnnc1SCc1cc(=O)[nH]c2ccccc12 | 0.325
69 | CC(C)NS(=O)(=O)c1ccc(NC(=O)c2cccnc2)cc1 | 1.41
70 | CCC(C)(C)n1nnnc1C(c1ccccc1OC)N1CCSCC1 (configuration not stated) | -0.522
71 | O=C(CSc1nnc(-c2cccs2)n1Cc1ccco1)c1ccc2c(c1)OCO2 | -1.01
72 | O=C(NCc1ccco1)c1nc(-c2ccccc2)n(-c2ccccc2)n1 | -1.33
73 | CN1CCN(c2ccc(NC(=O)COc3ccc(Cl)cc3Cl)cc2)CC1 | -5.29 (active)
74 | Cc1ccc(S(=O)(=O)N2CC(=O)Nc3ccccc32)cc1C | 0.0538
75 | COc1ccc(NC(=O)CN2CCN(S(=O)(=O)c3ccc(F)cc3)CC2)cc1Cl | 0.0874

Row | Structure (SMILES) | B-score
76 | CCn1c(Cc2ccccc2)nnc1SCC(=O)Nc1ccccc1 | -0.326
77 | COc1ccc(-n2ncc3c(N4CCc5ccccc54)ncnc32)cc1 | -3.03 (active)
78 | O=C(CN1CCN(CC(=O)Nc2ccc3c(c2)OCO3)CC1)Nc1ccc(F)cc1 | -0.0409
79 | COc1ccc(C(=O)NCCc2ccc(S(N)(=O)=O)cc2)cc1OC | -0.0032
80 | COc1ncnc2c1N=C1CC(C)(C)CC(N)=C1S2 | 3.41 (active)
81 | CCOc1cccc(=O)c2c(C)n(CC3CCCO3)c(C)c12 (configuration not stated) | 0.961
82 | O=C(Cn1cnc2c(cnn2-c2ccc(F)cc2)c1=O)NCCc1ccccc1 | -0.343
83 | CC12CN3CC(C)(CN(C1)C3c1ccc(Cl)cc1Cl)C2=O (configuration not stated) | -0.693
84 | COc1cccc(CNC(=O)C2CCN(S(=O)(=O)c3cccc4cccnc34)CC2)c1 | 0.421
85 | Cc1ccc(C)c(NC(=O)CSc2nnc(Cc3cccn3C)n2-c2ccc(F)cc2)c1 | -0.0122
86 | O=P(c1cccs1)(c1cccs1)c1cccs1 | -0.658
87 | CC(Nc1nc(N2CCCC2)nc2ccccc12)c1ccccc1 (configuration not stated) | -4.18 (active)
88 | CN(C)CCNC(CC(=O)Nc1ccc(Cl)c(Cl)c1)C(=O)O (configuration not stated) | 0.834
89 | Cn1c(=O)[nH]c(=O)c2c1nc(N1CCCCCC1)n2CC(=O)c1ccccc1 | 0.0681
90 | COc1ccc(-c2cc(C(F)(F)F)nc(SCCC(=O)NCc3ccco3)n2)cc1 | 0.0331
91 | O=C(NC(Cc1ccccc1)C(=O)N1CCCC1C(=O)O)c1ccccc1 (stereo not drawn) (Bz-Phe-Pro-OH; configuration not given here) | 0.682
92 | O=C(c1cccs1)N1CCN(Cc2ccc3c(c2)OCO3)CC1 | -0.554
93 | CC(=O)c1ccc(Oc2cc(C)nc(-n3nc(C)cc3C)n2)cc1 | 11.6 (active)
94 | COc1ccc(CCNC(=O)c2cc3sccc3n2C)cc1OC | 4.1 (active)
95 | Cc1ccc(S(=O)(=O)Nc2ccccc2CNc2c(C)n(C)n(-c3ccccc3)c2=O)cc1 | 1.04
96 | CN(CCCC(=O)Nc1nccs1)S(=O)(=O)c1ccc(Cl)cc1 | 0.49
97 | CCCc1nc(N)nc2c1C(=O)CC(C)(C)C2 | 14.2 (active)
